Assay results published in PubChem BioAssay (Tox21).
Records with an inconclusive call do not appear. Active and inactive are the calls of the source. Unless noted, calls come from the whole dose curve; as a rule, active = well fitted curve in the direction sought with a large enough effect in the repeat runs; inconclusive = weak or mixed curves; inactive = no such curve, though single readings can be large; an effect the other way counts as inactive or inconclusive.

How the values were obtained:
[1] = qHTS assay to identify small molecule agonists of the hypoxia (HIF-1) signaling pathway - cell viability counter screen (AID 1224844; calls by dose curve; note: nearly all actives have a fitted effect of over 50% in size)
Method in brief: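 CellTiter-Glo luminescence read-out, 30 min RT, taken in the same wells as the beta-lactamase HRE reporter assay; HRE-bla ME-180 cells, 0.5% dialyzed FBS, 17 hr compound treatment at 37C, 5% CO2.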

[2] = qHTS assay to identify small molecule agonists of H2AX (AID 1224845; active = well fitted activation curve with a large enough effect in the signal ratio in the repeat runs, not every such curve was filed as active; the % refers to the signal ratio)
Method in brief: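 Phospho-H2AX Ser139 measured by HTRF (ex 320 nm; em 665 and 620 nm) after 24 hr antibody incubation. Compounds, 15 concentrations, 0.76% DMSO, were applied to CHO-K1 cells for 3hr at 37C before lysis.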

[3] = qHTS assay to identify small molecule agonists of the hypoxia (HIF-1) signaling pathway (AID 1224846; active = well fitted activation curve with a large enough effect in the signal ratio in the repeat runs, not every such curve was filed as active; the % refers to the signal ratio)
Method in brief: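 Beta-lactamase FRET read-out (CCF4-AM substrate) from ME-180 cells carrying an HRE-driven bla reporter, after 17 hrs compound exposure at 37C/5% CO2. Cells were seeded at 2,000 per well in 0.5% dialyzed FBS medium and preincubated 5 hrs.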

[4] = qHTS assay to identify small molecule agonists of H2AX - cell viability counter screen (AID 1224847; calls by dose curve;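 note: wild-type CHO-K1 cells; top concentration of the series differs between compounds; nearly all actives have a fitted effect of over 30% in size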)
Method in brief: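 CHO-K1 cells plated overnight at 37C, then exposed 3 h at 37C to compounds at 15 concentrations (0.76% DMSO final). Viability by CellTiter-Glo luminescence after 30 min at room temperature.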

[5] = qHTS assay to identify small molecule antagonists of the estrogen related receptor (ERR) signaling pathway from Tox21 library (AID 1224848); note: nearly all actives have a fitted effect of over 50% in size
Method in brief: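 Luciferase luminescence (ONE-Glo, 30 min room temperature) was the read-out. Cells of the NTP-supplied ERR line, 2,000 per well, were given 6 h at 37 C before compound addition in DMSO and 18 h exposure at 37 C.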

[6] = qHTS RealTime-Glo MT Cell Viability Assay in HEK293 cells - 32 hour (AID 1224868); note: top concentration of the series differs between compounds; nearly all actives have a fitted effect of over 50% in size
Method in brief: (§1)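 Viability tracked continuously by luminescence as live cells reduce a prosubstrate for NanoLuc; HEK293 cells preincubated 5 h, compound-treated at 37 C, and read at 0, 8, 16, 24, 32 and 40 h.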

[7] = A CellTox Green Cytotoxicity Assay to monitor cytotoxicity in HEK293 cells - 0 hour (AID 1224869); note: nearly all actives have a fitted effect of over 50% in size
Method in brief: (§2)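 Read-out: fluorescence of a cell-impermeant cyanine dye staining DNA of dead cells, proportional to cytotoxicity. HEK293, 600 cells/well with reagent, compound (23 nL DMSO) added after 5 h; reads at 0, 8, 16, 24, 32, 40 h.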

[8] = A CellTox Green Cytotoxicity Assay to monitor cytotoxicity in HEK293 cells - 40 hour (AID 1224871); note: nearly all actives have a fitted effect of over 45% in size
Method in brief: as §2

[9] = qHTS RealTime-Glo MT Cell Viability Assay in HEK293 cells - 16 hour (AID 1224872)
Method in brief: as §1

[10] = qHTS RealTime-Glo MT Cell Viability Assay in HepG2 cells - 8 hour (AID 1224873); note: nearly all actives have a fitted effect of over 55% in size
Method in brief: (§3)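 Real-time viability: cells seeded at 600 per well together with NanoLuc and cell-permeant prosubstrate, compounds added after 5 h incubation. Luminescence tracked at 0, 8, 16, 24, 32 and 40 h of exposure.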

[11] = qHTS RealTime-Glo MT Cell Viability Assay in HEK293 cells - 40 hour (AID 1224874); settings: RealTime-Glo luminescence; max response: active compounds read low; note: nearly all actives have a fitted effect of over 50% in size
Method in brief: (§4)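 Luminescence readout at each listed time point; HEK293, 600 cells/well, RealTime-Glo MT reagent added with cells; compounds pinned (23 nL in DMSO) after 5 h at 37 C; continuous culture at 37 C.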

[12] = A CellTox Green Cytotoxicity Assay to monitor cytotoxicity in HEK293 cells - 24 hour (AID 1224875); note: series mostly up to about 77 µM; nearly all actives have a fitted effect of over 45% in size
Method in brief: as §2

[13] = A CellTox Green Cytotoxicity Assay to monitor cytotoxicity in HepG2 cells - 16 hour (AID 1224876); note: nearly all actives have a fitted effect of over 45% in size
Method in brief: (§5)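 HepG2, 600 cells/well premixed w/ CellTox Green; 5 h settle, 37 C/5% CO2; pintool cpd add (DMSO); 37 C, 40 h; fluorescence read at 0, 8, 16, 24, 32, 40 h.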

[14] = qHTS RealTime-Glo MT Cell Viability Assay in HepG2 cells - 32 hour (AID 1224877); note: nearly all actives have a fitted effect of over 55% in size
Method in brief: (§6)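 Viability was tracked continuously by NanoLuc luminescence from prosubstrate reduced by living HepG2 cells, at successive time points over 40 h of compound exposure. Cells with reagent were preincubated 5 h at 37 °C before compound addition.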

[15] = A CellTox Green Cytotoxicity Assay to monitor cytotoxicity in HepG2 cells - 24 hour (AID 1224878); note: nearly all actives have a fitted effect of over 45% in size
Method in brief: as §5

[16] = A CellTox Green Cytotoxicity Assay to monitor cytotoxicity in HepG2 cells - 40 hour (AID 1224879); note: nearly all actives have a fitted effect of over 40% in size
Method in brief: as §5

[17] = qHTS RealTime-Glo MT Cell Viability Assay in HEK293 cells - 0 hour (AID 1224880)
Method in brief: as §4

[18] = qHTS RealTime-Glo MT Cell Viability Assay in HepG2 cells - 24 hour (AID 1224867); note: nearly all actives have a fitted effect of over 50% in size
Method in brief: as §6

[19] = qHTS RealTime-Glo MT Cell Viability Assay in HepG2 cells - 40 hour (AID 1224870); note: nearly all actives have a fitted effect of over 50% in size
Method in brief: as §3
% is set by controls: 0 for no effect and ±100 for the full control effect.

O=C(O)CC(C(=O)O)S(=O)(=O)O (stereo not given)
inactive: Potency [1] | Potency [2] | outcome [3] | outcome [4] | Potency [5] | Potency [6] | outcome [7] | Potency [8] | Potency [9] | outcome [10] | max response [11] 5.69% | outcome [12] | outcome [13] | Potency [14] | outcome [15] | Potency [16] | Potency [17]

CC(C)[C@H]1CC[C@@H](C)CC1=O
inactive: Potency [1] | Potency [2] | outcome [3] | outcome [4] | outcome [18] | Potency [6] | outcome [7] | Potency [19] | Potency [8] | Potency [9] | outcome [10] | max response [11] -1.73% | outcome [12] | outcome [13] | Potency [14] | outcome [15] | Potency [16] | Potency [17]

[O-][n+]1cccc(CO)c1
inactive: Potency [1] | Potency [2] | outcome [3] | outcome [4] | outcome [18] | Potency [6] | outcome [7] | Potency [19] | Potency [8] | Potency [9] | outcome [10] | max response [11] 8.89% | outcome [12] | outcome [13] | Potency [14] | outcome [15] | Potency [16] | Potency [17]

O=C(O)c1cc(C(=O)O)cc(C(=O)O)c1
inactive: Potency [1] | Potency [2] | outcome [3] | outcome [4] | outcome [18] | Potency [6] | outcome [7] | Potency [19] | Potency [8] | Potency [9] | outcome [10] | max response [11] 16.8% | outcome [12] | outcome [13] | Potency [14] | outcome [15] | Potency [16] | Potency [17]

CC(=O)C1CCCCC1=O (stereo not given)
inactive: Potency [1] | Potency [2] | outcome [3] | outcome [4] | outcome [18] | Potency [6] | outcome [7] | Potency [19] | Potency [8] | Potency [9] | outcome [10] | max response [11] 15.3% | outcome [12] | outcome [13] | Potency [14] | outcome [15] | Potency [16] | Potency [17]

Cc1ncc([C@@H](CCCCCCc2ccc3c(n2)NCCC3)CC(=O)O)cn1
inactive: Potency [1] | Potency [2] | outcome [3] | outcome [4] | outcome [18] | Potency [6] | outcome [7] | Potency [19] | Potency [8] | Potency [9] | outcome [10] | max response [11] 4.72% | outcome [12] | outcome [13] | Potency [14] | outcome [15] | Potency [16] | Potency [17]

Cc1ncc(COP(=O)(O)O)c(C=O)c1O
inactive: Potency [1] | Potency [2] | outcome [3] | outcome [4] | outcome [18] | Potency [6] | outcome [7] | Potency [19] | Potency [8] | Potency [9] | outcome [10] | max response [11] -0.601% | outcome [12] | outcome [13] | Potency [14] | outcome [15] | Potency [16] | Potency [17]
